The results in this text go back to PubChem BioAssay AID1645838 (ICCB-Longwood Screening Facility, Harvard Medical School, 2021).

A short description of the test: modulators of mitochondrial supercomplex assembly, cell-based, luminescence, Hoechst nuclei count (AID 1645838).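 On all read-outs here: control cybrid cells.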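 On z-score: higher means more mitochondrial supercomplex formation.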 As to conditions: Cells, luminescence/Hoechst cell count ratio, supercomplex reporter; for z-score: stronger effect = higher value; for cell count: measured here: cell number, Hoechst nuclei count.
[1] abbreviates: library stock concentration (final well concentration not given) 46 uM.
The mark [2] stands for this setting: library stock concentration (final well concentration not given) 278 uM.
Where [3] appears, read: library stock concentration (final well concentration not given) 1.67 mM.
[4] abbreviates: library stock concentration (final well concentration not given) 10 mM.
Setting [5] is: library stock concentration (final well concentration not given) 80 uM.
The mark [6] stands for this setting: library stock concentration (final well concentration not given) 400 uM.
The mark [7] stands for this setting: library stock concentration (final well concentration not given) 2 mM.

The structures appear in SMILES notation. “And” between values parts separate entries of the source, which are not always exact repeats. Identical values can stand only once. Hit rate of the full screen: of about 2,000 compounds, about 100 (5%) were called active. No stated cut-off is given here; in the data, active means z-score above about 2; inactive means the rest. Only a selection was taken, and actives are over-represented in it overall. The source holds several records for some structures; these can differ, active in one and inactive in another.

Take `CCCCCCCC(=O)OC[C@H](CO)OC(=O)CCCCCCC`: the z-score is -0.0675 (inactive) and the cell count turned out to be 5320.
Take `CCCCCc1ccc(C=CC(=O)Nc2ccccc2C(=O)O)cc1`: the z-score runs as follows: under setting [1], 0.0102 (inactive); under setting [2], -0.157 (inactive); under setting [3], -0.383 (inactive); under setting [4], -0.45 (inactive). For the same compound, the cell count under setting [1] was found to be 6840, the cell count under setting [2] was found to be 6660, the cell count under setting [3] amounted to 6860 and the cell count under setting [4] worked out at 6620.
`CC(C)[C@H](C(=O)Nc1ccc(C(=O)NO)cc1)c1ccccc1`: the outcome is “inactive; censored for cell count”.
Consider `CCCCN(Cc1ccc(C(=O)NO)cc1)C(=O)Nc1ccccc1`, for which the z-score is, setting by setting: under setting [5], -0.413 (inactive); under setting [6], -0.344 (inactive); under setting [7], 0.545 (inactive); under setting [4], 1.99 (active). Besides, the cell count is, setting by setting: under setting [5], 5840; under setting [6], 5790; under setting [7], 4990; under setting [4], 3280.
Take `CC(C)(C)CCN1C[C@@H]2C(CNC(=O)c3cc(Cl)cc(Cl)c3)[C@@H]2C1` (some centres undefined): the z-score is, setting by setting: under setting [5], 0.249 (inactive); under setting [6], -0.0169 (inactive); under setting [7], -0.303 (inactive); under setting [4], -0.298 (inactive). Also, the cell count is, setting by setting: under setting [5], 4670; under setting [6], 5180; under setting [7], 5270; under setting [4], 4390.
As to `CCCCC[C@H](O)/C=C/[C@@H]1[C@H]2CC(CCCCC(=O)O)O[C@H]2C[C@H]1O` (some centres undefined), the z-score was -0.784 (inactive) and the cell count was determined as 6080.
On to `O=C(NC(=O)c1c(F)cccc1Cl)NC1c2ccccc2-c2ccccc21`, for which the z-score runs as follows: under setting [1], -0.18 (inactive); under setting [2], -0.113 (inactive); under setting [3], -0.216 (inactive); under setting [4], -0.278 (inactive). Moreover, the cell count runs as follows: under setting [1], 6490; under setting [2], 6240; under setting [3], 6190; under setting [4], 5520.
As for `CC(C=CC1=C(C)CCCC1(C)C)=CC=CC(C)=CC(=O)O`, the z-score by setting is: under setting [1], -0.113 (inactive); under setting [2], -0.063 (inactive); under setting [3], -0.22 (inactive); under setting [4], 0.0473 (inactive). The cell count by setting is: under setting [1], 5180; under setting [2], 5150; under setting [3], 5430; under setting [4], 4870.
`O=C1NC(=O)/C(=C/c2ccc3c(c2)OC(F)(F)O3)S1`: the z-score was 0.349 (inactive) and the cell count turned out to be 4670.
On to `O=C1NC(=O)C(=Cc2ccc3nccnc3c2)S1`, for which the z-score runs as follows: under setting [5], -0.0169 (inactive) and -0.181 (inactive); under setting [6], 0.573 (inactive) and -0.161 (inactive); under setting [7], 1.47 (inactive) and -0.299 (inactive); under setting [4], 2.46 (active) and -0.465 (inactive). Besides, the cell count was 4280 and 5470 under setting [5]; 4140 and 5420 under setting [6]; 3800 and 5820 under setting [7]; 2300 and 3900 under setting [4].
As to `O=C1NC(=O)/C(=C/c2ccc3nccnc3c2)S1`, the z-score was 0.662 (inactive) and the cell count was 4050.
`CC(C)(CCCCCCCCCCC(C)(C)CC(=O)O)CC(=O)O`: the z-score was 2.9 (active) and the cell count was 5040.
In the case of `CCCCCCCCCCC(=O)O`, the z-score was -0.0477 (inactive) under setting [1], 0.267 (inactive) under setting [2], -0.0647 (inactive) under setting [3] and 0.212 (inactive) under setting [4]. In addition, the cell count runs as follows: under setting [1], 6640; under setting [2], 6810; under setting [3], 6810; under setting [4], 6380.
As to `CCCCCCCCCCCCCCCC(=O)O`, the z-score was -0.762 (inactive) and the cell count came out at 5780.
For the compound `COC1C(N(C)C(=O)c2ccccc2)C[C@@H]2O[C@]1(C)n1c3ccccc3c3c4c(c5c6ccccc6n2c5c31)C(=O)NC4` (some centres undefined), the outcome reads like this: (library stock 2 mM) “inactive; censored for cell count”; (library stock 10 mM) “inactive; censored for cell count”. Further, the z-score under setting [5] was 0.298 (inactive) and the z-score under setting [6] is 1.12 (inactive). The cell count reads like this: under setting [5], 5280; under setting [6], 4120.
Turning to `CCOC(=O)c1c(Cc2cccc(Cl)c2)[nH]c2c1cc(O)c1ccccc12`, the z-score was 0.267 (inactive) and the cell count was found to be 5070.
On the same counts, the results for `CCCCC(C)(O)C/C=C/[C@H]1[C@H](O)CC(=O)[C@H]1CCCCCCC(=O)OC` (some centres undefined) are -0.356 (inactive) and 5650.
On the same counts, the results for `NC(=O)c1cccc(-c2cccc(OC(=O)NCCCCCCc3ccccc3)c2)c1` are 0.191 (inactive) and 4760.
For `CC(C)NCC(O)c1ccc(O)c(O)c1` (centres undefined), the z-score was 0.406 (inactive) under setting [1], 0.956 (inactive) under setting [2], 0.578 (inactive) under setting [3] and 1.22 (inactive) under setting [4]. Moreover, the cell count worked out at 6420 under setting [1], 6030 under setting [2], 6690 under setting [3] and 6300 under setting [4].
Take `OCc1cc(C(O)CNCCCCCCOCCCCc2ccccc2)ccc1O` (centres undefined): the z-score reads like this: under setting [5], 1.97 (active); under setting [6], 1.87 (inactive); under setting [7], 1.36 (inactive); under setting [4], 1.79 (inactive). The cell count turned out to be 4600 under setting [5], 4730 under setting [6], 4660 under setting [7] and 3230 under setting [4].
Consider `COc1cc(C2c3cc4c(cc3C(O)[C@H]3COC(=O)[C@@H]23)OCO4)cc(OC)c1OC` (some centres undefined), for which the outcome (library stock 2 mM) was “inactive; censored for cell count” and the outcome (library stock 10 mM) was “inactive; censored for cell count”. Further, the z-score by setting is: under setting [5], -0.602 (inactive); under setting [6], -0.324 (inactive). Besides, the cell count is 5600 under setting [5] and 3990 under setting [6].
`O=C(O)CCC/C=C\C[C@@H]1[C@@H](/C=C/C(=O)CCc2ccccc2)[C@H](O)C[C@@H]1O`: the z-score is 0.328 (inactive) and the cell count was found to be 4980.
With `CCCCC[C@H](O)/C=C/[C@H]1C=CC(=O)[C@@H]1C/C=C\CCCC(=O)O`, the z-score is 0.972 (inactive) and the cell count worked out at 5050.
Regarding `Oc1ccc(C=NN(Cc2ccccc2)Cc2ccccc2)cc1`, the z-score is, setting by setting: under setting [5], 0.58 (inactive); under setting [6], 0.621 (inactive); under setting [7], 0.515 (inactive); under setting [4], 1.23 (inactive). Moreover, the cell count under setting [5] was 4430, the cell count under setting [6] came to 4410, the cell count under setting [7] turned out to be 3940 and the cell count under setting [4] stood at 3600.
Take `CC1(C)OC2CO[C@@]3(COS(N)(=O)=O)OC(C)(C)OC3C2O1` (some centres undefined): the z-score runs as follows: under setting [5], 0.166 (inactive); under setting [6], 0.0797 (inactive); under setting [7], 0.165 (inactive); under setting [4], -0.169 (inactive). The cell count by setting is: under setting [5], 6240; under setting [6], 6200; under setting [7], 5750; under setting [4], 5940.
As for `CCCCCCCCCCCCCCCCC(=O)NCCO`, the z-score is 0.812 (inactive) and the cell count turned out to be 5880.
In the case of `CC(N)c1ccc(C(=O)Nc2ccnc3[nH]ccc23)cc1` (centres undefined), the z-score reads like this: under setting [5], 0.0935 (inactive); under setting [6], -0.0384 (inactive); under setting [7], -0.229 (inactive); under setting [4], 0.129 (inactive). Moreover, the cell count was determined as 5400 under setting [5], 5420 under setting [6], 5670 under setting [7] and 3470 under setting [4].
For the compound `O=C(Cc1cccc(OC(F)(F)F)c1)Nc1ccc(CCCCc2nnc(NC(=O)Cc3ccccn3)s2)nn1`, the z-score is 1.3 (inactive) under setting [1], 3.8 (active) under setting [2], 4.04 (active) under setting [3] and 4.54 (active) under setting [4]. Moreover, the cell count is, setting by setting: under setting [1], 5940; under setting [2], 4200; under setting [3], 4190; under setting [4], 3940.
Regarding `NC(=O)c1cnc(NC2CCCCC2N)nc1Nc1cccc(-n2nccn2)c1` (centres undefined), the z-score was -0.155 (inactive) under setting [5], -0.103 (inactive) under setting [6], 0.129 (inactive) under setting [7] and 0.743 (inactive) under setting [4]. Besides, the cell count was found to be 5260 under setting [5], 4840 under setting [6], 5390 under setting [7] and 3000 under setting [4].
As to `CCCC[C@H](C)C[C@H](O)/C=C/[C@H]1[C@H](O)CC(=O)[C@@H]1CCCCC(CC(=O)O)OC` (some centres undefined), the z-score is -0.235 (inactive) and the cell count came out at 5180.
For the compound `CC(C)OC(=O)N1CCC(Oc2ncnc3c2cnn3-c2ccc(S(C)(=O)=O)cc2F)CC1`, the z-score by setting is: under setting [1], -0.707 (inactive); under setting [2], -0.537 (inactive); under setting [3], -0.462 (inactive); under setting [4], -0.531 (inactive). For the same compound, the cell count stood at 7670 under setting [1], 7400 under setting [2], 7330 under setting [3] and 7200 under setting [4].
